The source of these data is PubChem BioAssay.

SMILES strings stand for the structures. For part of these data: Entries with a potency or affinity are not part of this list. Activity calls are given as the source filed them.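 Rule for the calls, unless noted: active = primary screen active and over 50% activation in each of two duplicate runs; inactive = the rest.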

The subject of test [1] is TRPC4 beta (transient receptor potential cation channel C4), mouse. In words: activators of mouse TRPC4 channel, confirmation, cell-based, Fluo4 calcium, HEK293 TRPC4beta/mu-opioid, duplicates, 10 µM (AID 2426;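 active = fluorescence ratio normalized to control raised more than 50% in primary screen plus both repeat runs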). The conditions noted are these: Fluo4 calcium fluorescence, at 10 µM; stronger effect = higher value.
The subject of test [2] is transient receptor potential cation channel C4 beta (TRPC4), mouse. Briefly: activators of mouse TRPC4 channel, confirmation, cell-based, second round, Fluo4, HEK293 TRPC4beta/mu-opioid, 1 µM (AID 2461). The conditions noted are these: Fluo4 calcium fluorescence, at 1 µM; stronger effect = higher value.
Test [3] deals with TRPC4 (transient receptor potential cation channel C4 beta), mouse. Briefly: positive allosteric modulators of mouse TRPC4, confirmation, cell-based, second round, Fluo-4, HEK293 TRPC4beta/mu-opioid, 1 µM (AID 2554;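 active = primary screen hit whose fluorescence ratio, in both repeats, exceeds the weak agonist control mean by 3 SD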). The following applies: DAMGO EC20, Fluo-4 calcium flux, at 1 µM; stronger effect = higher value.
Test [4] deals with TRPC4 beta (transient receptor potential cation channel C4), mouse. Briefly: positive allosteric modulators of mouse TRPC4, confirmation, cell-based, Fluo-4, HEK293 TRPC4beta/mu-opioid (AID 2555;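 active = primary screen hit whose calcium fluorescence ratio, in both repeats, exceeds the weak agonist control mean by 3 SD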). The following applies: DAMGO EC20, Fluo-4 calcium flux, at 10 µM; stronger effect = higher value. In general terms: Calcium flux is commonly read through the fluorescence of an indicator in the cells.

Test [5] addresses Short transient receptor potential channel 4 (Mus musculus) (UniProt Q9QUQ5). In words: inhibitors of mouse TRPC4 channel, confirmation, cell-based, Fluo4, HEK293 TRPC4beta/mu-opioid (AID 2636;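 active = calcium signal cut by more than 3 SD below the full-agonist control yet still positive, in both repeats and the earlier primary screen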). The following applies: DAMGO, Fluo4 calcium flux, at 10 µM; stronger effect = higher value.
The target is the same in test [6]. In words: inhibitors of mouse TRPC4 channel, confirmation, cell-based, second round, Fluo4, HEK293 TRPC4beta/mu-opioid, 1 µM (AID 2637;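 active = calcium signal ratio cut to more than 3 SD under the fully stimulated control mean yet still positive, in both repeats and the primary screen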;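 for inhibition: percent of integrated ratio relative to wells lacking test compound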). The conditions noted are these: Fluo4 calcium flux, DAMGO, at 1 µM; stronger effect = higher value.
The target is the same in test [7]. In words: mouse TRPC4 channel activators, dose response, cell-based, HEK293 TRPC4/mu-opioid, Fluo-4 calcium (AID 434937;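 active = primary screen activator hit with a dose response curve and TRPC4 channel activation at any tested dose; inactive = no activation, no dose response, or not a primary hit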).
The target is the same in test [8]. Briefly: TRPC4 positive allosteric modulators, dose response, cell-based, HEK293 TRPC4/mu-opioid, Fluo-4 calcium, EC20 DAMGO (AID 434941;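 active = earlier screen potentiator hit that boosts the TRPC4 ion channel at some dose, with a dose response; inactive = no potentiation, no dose response, or not a prior hit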;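 note: calcium entry triggered by an EC20 dose of DAMGO at the co-expressed mu-opioid receptor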).
The target of test [9] is Short transient receptor potential channel 6 (Mus musculus) (UniProt Q61143). Briefly: inhibition of mouse TRPC6 channel, confirmation, selectivity assay for TRPC4 inhibitor project, cell-based, HEK293, membrane potential dye, duplicate (AID 434948;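 active = active in primary screen and both duplicates, each dropping signal beyond three positive-control SD with fluorescence still positive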). The conditions noted are these: HEK293 TRPC6, membrane potential dye fluorescence, at 10 µM, stimulated with maximal-effect acetylcholine; stronger effect = higher value.
Sequence of Short transient receptor potential channel 6 (Mus musculus) (Q61143 whole entry, looked up): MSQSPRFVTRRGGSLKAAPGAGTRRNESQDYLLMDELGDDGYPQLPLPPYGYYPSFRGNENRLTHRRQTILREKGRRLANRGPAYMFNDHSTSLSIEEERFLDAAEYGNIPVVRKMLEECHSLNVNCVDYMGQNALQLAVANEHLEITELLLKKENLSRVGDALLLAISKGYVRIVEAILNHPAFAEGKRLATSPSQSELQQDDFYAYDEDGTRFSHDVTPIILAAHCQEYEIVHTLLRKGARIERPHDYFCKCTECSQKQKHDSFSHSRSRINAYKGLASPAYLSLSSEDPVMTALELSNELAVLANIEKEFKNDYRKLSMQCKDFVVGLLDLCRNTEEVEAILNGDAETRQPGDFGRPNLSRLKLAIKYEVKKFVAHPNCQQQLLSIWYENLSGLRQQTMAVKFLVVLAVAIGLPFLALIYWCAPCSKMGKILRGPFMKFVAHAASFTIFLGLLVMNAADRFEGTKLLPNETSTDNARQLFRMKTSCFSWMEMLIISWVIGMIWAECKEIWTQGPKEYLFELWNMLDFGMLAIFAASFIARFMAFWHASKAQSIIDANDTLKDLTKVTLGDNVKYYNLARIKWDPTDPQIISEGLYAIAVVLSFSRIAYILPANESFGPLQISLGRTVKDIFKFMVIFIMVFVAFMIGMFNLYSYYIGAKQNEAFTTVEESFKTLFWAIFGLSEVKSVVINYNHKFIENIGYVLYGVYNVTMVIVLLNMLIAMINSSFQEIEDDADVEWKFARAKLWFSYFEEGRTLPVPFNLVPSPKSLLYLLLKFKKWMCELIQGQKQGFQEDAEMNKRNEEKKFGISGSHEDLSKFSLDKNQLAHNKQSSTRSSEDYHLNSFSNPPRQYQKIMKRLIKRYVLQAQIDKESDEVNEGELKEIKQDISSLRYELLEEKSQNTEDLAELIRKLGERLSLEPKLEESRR

Test [10] has the same target. Briefly: activation of mouse TRPC6 channel, confirmation, selectivity assay for TRPC4 activator project, cell-based, HEK293, membrane potential dye, duplicate (AID 434950;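 active = membrane potential signal rise above negative control mean plus 3 SD in both duplicates, also active in the earlier TRPC4 screen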). The conditions noted are these: HEK293 TRPC6, membrane potential fluorescence, at 10 µM; stronger effect = higher value.
Test [11] has the same target. In words: TRPC6 potentiation by TRPC4 potentiator hits, confirmation, selectivity assay for TRPC4 potentiator project, HEK293 cells, membrane potential dye, duplicate (AID 434952;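 active = compound raising the membrane signal above positive-control mean plus 3 SD in both repeats, and a primary screen hit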). The following applies: HEK293 TRPC6, membrane potential dye fluorescence, at 10 µM, maximal acetylcholine added after compound; stronger effect = higher value.
Test [12] addresses Short transient receptor potential channel 4 (Mus musculus) (UniProt Q9QUQ5). In words: calcium flux activators in TRPC4/5HT1a cells, counter-screen for TRPC4 activator project, cell-based, second counter screen, HEK293 TRPC4/5HT1a, Fluo-4 (AID 434977;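 active = calcium signal rise above buffer-control mean plus 5 SD in both duplicates, and also a hit in the primary screen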). The conditions noted are these: Fluo-4 calcium flux, at 10 µM; stronger effect = higher value.
A short description of test [13]: calcium flux inhibitors in TRPC4/5HT1a cells, confirmation, counter-screen for TRPC4 inhibitor project, cell-based, second counter screen, HEK293 TRPC4/5HT1a, Fluo-4 (AID 434978;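 active = primary screen active whose calcium signal fell more than 3 SD beyond the full-serotonin control mean in both duplicate plates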;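 for outcome: serotonin given first at submaximal then at maximal dose after compound preincubation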). The following applies: Fluo-4 calcium flux, at 10 µM, serotonin added to trigger calcium flux; stronger effect = higher value.
Test [14] relates to TRPC4 (mouse), co-expressed with 5HT1a in HEK293. Briefly: calcium flux potentiators in TRPC4/5HT1a cells, confirmation, counter-screen for TRPC4 potentiator project, cell-based, second counter screen, HEK293 TRPC4/5HT1a, Fluo-4 (AID 434979;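 active = signal rise over 3 SD above mean of control wells given weak agonist, in both repeats and first screen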). The following applies: Fluo-4 calcium flux, at 10 µM, serotonin added at its EC20 dose; stronger effect = higher value.
A short description of test [15]: calcium flux activation in mu-opioid HEK293 cells, confirmation, counter-screen for TRPC4 activator project, cell-based, HEK293 mu-opioid receptor line (AID 449723;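 active = hit in primary screen, with calcium signal over 5 SD above buffer well mean in both duplicates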;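 note: counter screen cells carry the mu-opioid receptor alone and lack TRPC4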). The conditions noted are these: Fluo-4 calcium fluorescence, at 10 µM; stronger effect = higher value.
The nature of test [16]: calcium flux enhancement in mu-opioid HEK293 cells, confirmation, counter-screen for TRPC4 allosteric potentiator project, cell-based, HEK293 mu-opioid receptor line (AID 449724;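 active = calcium signal rise more than 3 SD above the low-dose agonist control mean, in both duplicate plates and the primary screen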;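 note: HEK293 cells carrying mu-opioid receptor only with no TRPC4 channel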). The conditions noted are these: Fluo-4 calcium flux, at 10 µM, compound added before EC20 DAMGO stimulus; stronger effect = higher value.

Sequence of Short transient receptor potential channel 4 (Mus musculus) (Q9QUQ5 whole entry, looked up): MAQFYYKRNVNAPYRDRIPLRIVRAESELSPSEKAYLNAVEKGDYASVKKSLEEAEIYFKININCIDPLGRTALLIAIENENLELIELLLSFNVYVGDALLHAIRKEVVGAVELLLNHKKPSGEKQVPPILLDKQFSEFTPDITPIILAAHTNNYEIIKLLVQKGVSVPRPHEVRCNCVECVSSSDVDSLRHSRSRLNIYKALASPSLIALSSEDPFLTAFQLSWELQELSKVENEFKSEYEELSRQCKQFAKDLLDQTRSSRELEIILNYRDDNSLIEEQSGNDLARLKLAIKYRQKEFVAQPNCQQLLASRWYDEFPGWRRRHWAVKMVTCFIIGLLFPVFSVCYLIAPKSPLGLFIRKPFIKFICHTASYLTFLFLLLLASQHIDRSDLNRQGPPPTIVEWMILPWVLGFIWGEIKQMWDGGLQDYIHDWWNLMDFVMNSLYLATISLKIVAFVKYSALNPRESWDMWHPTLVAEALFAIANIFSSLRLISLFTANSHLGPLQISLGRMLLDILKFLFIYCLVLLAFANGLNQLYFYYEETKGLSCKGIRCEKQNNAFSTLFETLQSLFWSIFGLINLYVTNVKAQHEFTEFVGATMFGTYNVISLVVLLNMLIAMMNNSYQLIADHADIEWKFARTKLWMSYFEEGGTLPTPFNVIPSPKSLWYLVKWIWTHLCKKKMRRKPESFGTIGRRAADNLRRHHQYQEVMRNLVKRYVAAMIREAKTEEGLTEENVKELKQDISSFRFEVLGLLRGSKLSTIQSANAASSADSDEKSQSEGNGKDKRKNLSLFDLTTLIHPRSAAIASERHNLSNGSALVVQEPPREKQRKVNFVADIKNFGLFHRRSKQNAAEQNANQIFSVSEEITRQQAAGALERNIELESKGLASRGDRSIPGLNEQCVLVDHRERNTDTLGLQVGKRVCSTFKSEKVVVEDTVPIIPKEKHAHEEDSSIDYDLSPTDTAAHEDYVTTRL

`CCOc1ccc2[nH]c3c(N4CCN(c5ccccn5)CC4)ncnc3c2c1`: the outcome in [1], in test [2], in [3], in test [4], in test [6] and in test [7] was inactive. The outcome in test [8], in test [9], in [10], in test [11], in [12] and in [13] was inactive. Also, the outcome in test [14], in [15] and in test [16] was inactive. In addition, the inhibition (usually the relative decrease from the control value, in per cent) in [5] was 83% (active).

For `COC(=O)c1c(NC(=O)CSc2ncn[nH]2)sc(C)c1C`, the outcome in [1], in test [2], in test [3], in [4], in test [6] and in test [7] was inactive. Further, the result in test [8], in test [9], in test [10], in [11], in test [12] and in test [13] was inactive. Also, the result in test [14], in [15] and in test [16] was inactive. Besides, the inhibition in test [5] was 67% (active).

As for `O=C(Cc1ccccc1[N+](=O)[O-])OCc1cccc([N+](=O)[O-])c1`, the result in [1], in test [2], in test [3], in test [4], in [7] and in test [8] was inactive. For the same compound, the call in test [9], in test [10], in [11], in test [12], in test [14] and in test [15] was inactive. Further, the outcome in test [16] was inactive. Besides, the results for the inhibition in test [5], in test [6] and in test [13] were 92% (active), 62% (active) and 35% (active), respectively.

`OCC1(Cc2ccccc2)CCN(Cc2ccc(C(F)(F)F)cc2)CC1`: the outcome in test [1], in [2], in [3], in test [4], in test [6] and in test [7] was inactive. Further, the result in test [8], in test [9], in test [10], in test [11], in test [12] and in [14] was inactive. In addition, the result in test [15] and in [16] was inactive. The inhibition is 91% (active) in test [5] and 23.3% (active) in test [13].

As for `Cc1[nH]n(C)c(=O)c1C(=O)c1c(-c2c(Cl)cccc2Cl)noc1C`, the result in test [1], in test [2], in [3], in test [4], in test [7] and in [8] was inactive. Further, the outcome in test [9], in test [10], in test [11], in test [12], in [14] and in test [15] was inactive. Besides, the result in test [16] was inactive. Also, the results for the inhibition in test [5], in test [6] and in [13] were 90% (active), 42% (active) and 27.3% (active), respectively.

For `CCn1c2ccccc2c2cc(/C=N/NC(=O)c3cc(O)cc(O)c3)ccc21`, the result in test [1], in [2], in [3], in [4], in test [7] and in test [8] was inactive. The outcome in [9], in test [10], in test [11], in test [12], in [14] and in test [15] was inactive. In addition, the outcome in [16] was inactive. The inhibition in test [5] is 78% (active); in test [6], 43% (active); in test [13], 43% (active).

In the case of `OCC1(Cc2ccc(Cl)cc2)CCN(Cc2ccccc2F)CC1`, the result in [1], in [2], in test [3], in test [4], in [7] and in test [8] was inactive. Also, the compound was classed as inactive in [9], in [10], in test [11], in [12], in test [14] and in test [15]. In addition, in test [16], the outcome was inactive. The inhibition in test [5] was 89% (active); in [6], 38% (active); in test [13], 27.9% (active).

In the case of `CCOc1ccccc1CN1CCC(n2nccc2NC(=O)CCc2ccccc2)CC1`, the result in [1], in test [2], in test [3], in test [4], in test [7] and in test [8] was inactive. For the same compound, the result in [9], in test [10], in test [11], in test [12], in test [13] and in test [14] was inactive. Also, the result in test [15] and in [16] was inactive. In addition, the inhibition was 97% (active) in test [5] and 69% (active) in test [6].

As for `COc1ncnc2sc3c(c12)CCCC3`, the outcome in test [1], in test [2], in test [3], in test [4], in test [6] and in test [7] was inactive. Besides, the outcome in test [8], in [9], in test [10], in [11], in test [12] and in test [13] was inactive. Moreover, the outcome in [14], in [15] and in [16] was inactive. Besides, the inhibition in [5] is 93% (active).

On to `CCCc1noc2c1/C(=N\O)CC(CC(C)SCC)C2` (stereo not given), for which the result in [1], in test [2], in test [3], in test [4], in [6] and in test [7] was inactive. The result in test [8], in test [9], in test [10], in test [11], in [12] and in [14] was inactive. Besides, the result in test [15] and in [16] was inactive. Also, the values for the inhibition in [5] and in [13] were 92% (active) and 14.8% (active), respectively.

`COc1ccc(Nc2c3c(nc4ccccc24)CCC3)cc1`: the result in test [1], in [2], in test [3], in test [4], in [6] and in test [7] was inactive. In addition, the outcome in [8], in [9], in [10], in test [11], in test [12] and in test [14] was inactive. Also, the outcome in test [15] and in test [16] was inactive. Moreover, the inhibition in [5] was 98% (active); in test [13] it was 22.1% (active).

Turning to `Cn1cc(CNCC2CCCO2)c(-c2ccc(Oc3ccccc3)cc2)n1` (stereo not given), the result in test [1], in test [2], in [3], in test [4], in [6] and in test [7] was inactive. Besides, the result in test [8], in test [9], in test [10], in test [11], in test [12] and in [14] was inactive. The outcome in [15] and in test [16] was inactive. Further, the results for the inhibition in [5] and in [13] were 92% (active) and 45.9% (active), respectively.

With `COCCCNc1cc(C)nc2ccccc12`, the result in [1], in test [2], in test [3], in [4], in test [6] and in test [7] was inactive. Besides, the result in test [8], in test [10], in test [11], in [12], in test [13] and in [14] was inactive. Also, the outcome in [15] and in test [16] was inactive. For the same compound, the inhibition in [5] is 94% (active); in test [9] it was 50.5% (active).

`CCOc1ccc2c(C)nc(NC3=NC(C)(C)C=C(C)N3)nc2c1`: the result in test [1], in [2], in test [3], in test [4], in test [7] and in test [8] was inactive. For the same compound, the compound was classed as inactive in test [9], in [10], in test [11], in test [12], in test [13] and in [14]. Also, the outcome in test [15] and in [16] was inactive. The inhibition in [5] is 96% (active); in test [6], 37% (active).

Take `CC1CCCN(c2c3c(nc4ccccc24)CCCC3)C1` (stereo not given): the outcome in [1], in [2], in [3], in test [4], in [5] and in test [6] was inactive. In addition, the result in test [7], in test [8], in test [9], in test [10], in test [11] and in test [12] was inactive. In addition, the result in test [14], in test [15] and in test [16] was inactive. Further, in test [13], the inhibition is 27.9% (active).
